In PubChem BioAssay (NCATS):
Inconclusive results are not listed. Entries that show only a call come without a potency. A number with no mark means an inactive call. Active and inactive are the calls of the source. Calls come from the whole dose curve; as a rule, active = well fitted curve in the direction sought with a large enough effect; inconclusive = small, poorly fitted or top-dose-only effect, or another doubt; inactive = no such curve, though single readings can be large; an effect the other way counts as inactive or inconclusive. Numbered stars: 1 amine (or outer) side, 2 acyl side, 3 side chain; on linkers, the order of the positions; unused ones are H or OH. Bridge positions count the residues as written; N and C are the ends. Square brackets hold non-standard residues; d marks the D form. Peptide text beside a SMILES is read from it. I, II: the chains in the order shown. Actinocin(9to1) = Cc1c2oc3c(C)ccc(C(=O)[*:1])c3nc-2c(C(=O)[*:2])c(N)c1=O; NMeV = CN[C@H](C(=O)O)C(C)C; Sar = CNCC(=O)O

Experiments:
[1] = qHTS of pediatric cancer cell lines to identify multiple opportunities for drug repurposing: Primary screen for A673 cells (AID 1347092); note: nearly all actives have a fitted effect of over 45% in size
In short: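 A673 cells (500-1,000 cells/well in growth media) were pre-incubated 5 h at 37 degrees C, then exposed to compounds for 48 h. Viability was read as CellTiter-Glo luminescence; concentration-response curves came directly from the primary screen.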

[2] = qHTS of pediatric cancer cell lines to identify multiple opportunities for drug repurposing: Primary screen for SK-N-MC cells (AID 1347093)
In short: (§1)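 Metabolically active cells were quantified by ATP-dependent luminescence (CellTiter-Glo, 15 min at room temperature) following 48 h treatment. Cells had been plated at 500-1,000 per well and settled for 5 h beforehand.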

[3] = qHTS of pediatric cancer cell lines to identify multiple opportunities for drug repurposing: Primary screen for BT-37 cells (AID 1347094)
In short: (§2)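 Phenotypic viability qHTS, 48 h compound exposure, CellTiter-Glo luminescence read-out; multi-concentration dosing so that potency and efficacy derive directly from the primary screen's curves.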

[4] = qHTS of pediatric cancer cell lines to identify multiple opportunities for drug repurposing: Primary screen for NB-EBc1 cells (AID 1347095)
In short: as §2

[5] = qHTS of pediatric cancer cell lines to identify multiple opportunities for drug repurposing: Primary screen for U-2 OS cells (AID 1347096); note: nearly all actives have a fitted effect of over 50% in size
In short: (§3)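 Cells (500-1,000/well) in growth media were settled 5 h at 37 degrees C, then given compounds for 48 h. Viability was read as CellTiter-Glo luminescence. Primary runs used MIPE at 11 points (0.78 nM-46 µM) and NPC at 8 points (0.59 nM-46 µM); follow-ups used 11 points.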

[6] = qHTS of pediatric cancer cell lines to identify multiple opportunities for drug repurposing: Primary screen for Saos-2 cells (AID 1347097); note: nearly all actives have a fitted effect of over 40% in size
In short: as §2

[7] = qHTS of pediatric cancer cell lines to identify multiple opportunities for drug repurposing: Primary screen for SK-N-SH cells (AID 1347098); note: nearly all actives have a fitted effect of over 65% in size
In short: (§4)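 Cells (500-1,000/well) rested 5 h, then received compounds for 48 h; metabolically active cells were measured by CellTiter-Glo luminescence. Final concentrations spanned up to 46 µM (MIPE, 11-point) or 0.59 nM-46 µM (NPC, 8-point) in primary screens, 11-point in follow-ups.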

[8] = qHTS of pediatric cancer cell lines to identify multiple opportunities for drug repurposing: Primary screen for NB1643 cells (AID 1347099); note: nearly all actives have a fitted effect of over 50% in size
In short: as §2

[9] = qHTS of pediatric cancer cell lines to identify multiple opportunities for drug repurposing: Primary screen for BT-12 cells (AID 1347101); note: nearly all actives have a fitted effect of over 25% in size
In short: as §4

[10] = qHTS of pediatric cancer cell lines to identify multiple opportunities for drug repurposing: Primary screen for Rh18 cells (AID 1347102); note: nearly all actives have a fitted effect of over 65% in size
In short: as §3

[11] = qHTS of pediatric cancer cell lines to identify multiple opportunities for drug repurposing: Primary screen for OHS-50 cells (AID 1347103); note: nearly all actives have a fitted effect of over 40% in size
In short: as §4

[12] = qHTS of pediatric cancer cell lines to identify multiple opportunities for drug repurposing: Primary screen for RD cells (AID 1347104); note: nearly all actives have a fitted effect of over 55% in size
In short: as §2

[13] = qHTS of pediatric cancer cell lines to identify multiple opportunities for drug repurposing: Primary screen for MG 63 (6-TG R) cells (AID 1347105); note: nearly all actives have a fitted effect of over 50% in size
In short: as §2

[14] = qHTS of pediatric cancer cell lines to identify multiple opportunities for drug repurposing: Primary screen for control Hh wild type fibroblast cells (AID 1347106); note: nearly all actives have a fitted effect of over 55% in size
In short: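 Viability after 48 h compound treatment at 37C, 500-1,000 cells/well, read as ATP luminescence with CellTiter-Glo. Primary screens used 11-point (MIPE, 0.78 nM-46 µM) or 8-point (NPC, 0.59 nM-46 µM) final concentrations; follow-up screens used 11-point dilutions.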

[15] = qHTS of pediatric cancer cell lines to identify multiple opportunities for drug repurposing: Primary screen for Rh30 cells (AID 1347107); note: nearly all actives have a fitted effect of over 75% in size
In short: as §3

[16] = qHTS of pediatric cancer cell lines to identify multiple opportunities for drug repurposing: Primary screen for Rh41 cells (AID 1347108); note: nearly all actives have a fitted effect of over 70% in size
In short: as §2

[17] = qHTS of pediatric cancer cell lines to identify multiple opportunities for drug repurposing: Primary screen for LAN-5 cells (AID 1347100)
In short: as §3

[18] = qHTS of pediatric cancer cell lines to identify multiple opportunities for drug repurposing: Confirmatory screen for NB1643 cells (AID 1347109); note: nearly all actives have a fitted effect of over 45% in size
In short: as §3

[19] = qHTS of pediatric cancer cell lines to identify multiple opportunities for drug repurposing: Confirmatory screen for SK-N-MC cells (AID 1347111);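 note: cells exposed to compound for 48 h before the readout; nearly all actives have a fitted effect of over 70% in size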
In short: as §1

[20] = qHTS of pediatric cancer cell lines to identify multiple opportunities for drug repurposing: Confirmatory screen for A673 cells (AID 1347110); note: nearly all actives have a fitted effect of over 65% in size
In short: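 A673 cells seeded at 500-1,000 cells/well, rested 5 h, then dosed; primary MIPE 11-point (0.78 nM to 46 µM), NPC (0.59 nM to 46 µM); confirmatory 11-point. CellTiter-Glo luminescence after 48 h.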
Potency is the fitted concentration of half-maximal effect.

SMILES | Potency [1] | Potency [2] | Potency [3] | Potency [4] | Potency [5] | Potency [6] | Potency [7] | Potency [8] | Potency [9] | Potency [10] | Potency [11] | Potency [12] | Potency [13] | Potency [14] | Potency [15] | Potency [16] | Potency [17] | Potency [18] | Potency [19] | Potency [20]
COc1cccc2c1C(=O)c1c(O)c3c(c(O)c1C2=O)C[C@@](O)(C(C)=O)C[C@@H]3O[C@H]1C[C@H](N)[C@H](O)[C@H](C)O1 | 0.266 µM (active) | 0.0841 µM (active) | 0.11 µM (active) | 0.0531 µM (active) | 6.68 µM (active) | 0.266 µM (active) | 0.386 µM (active) | 0.133 µM (active) | 0.55 µM (active) | 0.473 µM (active) | 0.347 µM (active) | 1.19 µM (active) | 4.22 µM (active) | 16.8 µM (active) | inactive | 0.75 µM (active) |  |  |  | 
O=C(CCCN1CCC(O)(c2ccc(Br)cc2)CC1)c1ccc(F)cc1 | inactive | inactive | 0.001 µM (active) | inactive | inactive | inactive | inactive | 0.0237 µM (active) |  |  |  | inactive | inactive | inactive | inactive | inactive | inactive | inactive | 2.61 µM (active) | 
Oc1cc(O)c2c(c1)O[C@H](c1ccc(O)c(O)c1)[C@H](O)C2 | inactive | inactive | inactive | inactive | inactive | inactive |  | inactive |  | inactive |  | inactive | inactive | inactive | inactive | inactive | inactive |  |  | 
Cc1c2oc3c(C)ccc(C(=O)N[C@@H]4C(=O)N[C@H](C(C)C)C(=O)N5CCC[C@H]5C(=O)N(C)CC(=O)N(C)[C@@H](C(C)C)C(=O)O[C@@H]4C)c3nc-2c(C(=O)N[C@@H]2C(=O)N[C@H](C(C)C)C(=O)N3CCC[C@H]3C(=O)N(C)CC(=O)N(C)[C@@H](C(C)C)C(=O)O[C@@H]2C)c(N)c1=O (I: T[dV]P[Sar][NMeV] / II: T[dV]P[Sar][NMeV]; ester I:1-I:C, II:1-II:C; linker I:N-II:N via Actinocin(9to1)) | 0.0042 µM (active) | 0.0027 µM (active) | 0.0028 µM (active) | inactive | 0.0422 µM (active) | 0.0841 µM (active) | 0.0034 µM (active) |  | 0.0069 µM (active) |  | 0.0347 µM (active) | 0.0133 µM (active) | 0.0335 µM (active) |  | inactive |  | inactive | inactive | 0.0052 µM (active) | 0.0131 µM (active)
CCCCC(CC)CN=C(N)NC(N)=NCCCCCCN=C(N)NC(N)=NCC(CC)CCCC (stereo unspecified) | 1.68 µM (active) | 5.31 µM (active) | 9.78 µM (active) | 10.6 µM (active) | 21.1 µM (active) | 9.44 µM (active) | 4.33 µM (active) |  |  | 8.41 µM (active) | 4.37 µM (active) | 5.96 µM (active) | 6.68 µM (active) |  | 18.8 µM (active) | 21.1 µM (active) | 5.31 µM (active) | 5.22 µM (active) | 7.37 µM (active) | 3.29 µM (active)
CCCCS(=O)(=O)N[C@@H](Cc1ccc(OCCCCC2CCNCC2)cc1)C(=O)O | inactive | inactive | inactive | inactive | inactive | inactive |  | inactive | inactive | inactive | inactive | inactive | inactive | inactive | inactive | inactive | inactive |  |  | 
CCCCOc1ccc(OCCCN2CCOCC2)cc1 | inactive | inactive | inactive | inactive | inactive | inactive | inactive | inactive |  | inactive |  | inactive | inactive |  | inactive | inactive |  |  |  | 
c1ccc(OCc2ccc(CCCN3CCOCC3)cc2)cc1 | inactive | inactive | inactive | inactive | inactive | inactive | inactive | inactive |  | inactive |  | inactive | inactive | inactive | inactive | inactive |  |  |  | 
COc1cc(C(=S)N2CCOCC2)cc(OC)c1OC | inactive | inactive | inactive | inactive | inactive | inactive | inactive | inactive |  | inactive |  | inactive | inactive | inactive | inactive | inactive | inactive |  |  | 
Nc1nc2ncc(CNc3ccc(C(=O)N[C@@H](CCC(=O)O)C(=O)O)cc3)nc2c(=O)[nH]1 | inactive | inactive | inactive | inactive | inactive | inactive | inactive | inactive |  | inactive | inactive | inactive | inactive | inactive | inactive | inactive | inactive |  |  | 
CN(C)CCOc1ccccc1Cc1ccccc1 | inactive | inactive | inactive | inactive | inactive | inactive |  | inactive |  | inactive |  | inactive | inactive | inactive | inactive | inactive | inactive |  |  | 
Cc1cc2c(cc1CC(=O)c1sccc1S(=O)(=O)Nc1onc(C)c1Cl)OCO2 | inactive | inactive | inactive | inactive | inactive | inactive | inactive | inactive |  | inactive |  | inactive | inactive | inactive | inactive | inactive | inactive |  |  | 
CN1CCN(C(c2ccccc2)c2ccccc2)CC1 | inactive | inactive | inactive | inactive | inactive | inactive |  | inactive | inactive | inactive |  | inactive | inactive | inactive | inactive | inactive | inactive |  |  | 
COc1cccc2c1C(=O)c1c(O)c3c(c(O)c1C2=O)C[C@@](O)(C(=O)CO)C[C@@H]3O[C@H]1C[C@H](N)[C@H](O)[C@H](C)O1 | 1.06 µM (active) | 0.668 µM (active) | 0.347 µM (active) | 0.133 µM (active) | 13.3 µM (active) | 13.3 µM (active) | 0.217 µM (active) | 0.473 µM (active) | 1.38 µM (active) | 1.88 µM (active) | 1.1 µM (active) | 2.37 µM (active) | 5.31 µM (active) | 1.68 µM (active) | inactive | 1.68 µM (active) |  |  | 0.293 µM (active) | 0.928 µM (active)
c1ccc(CNCCNCc2ccccc2)cc1 | inactive | inactive | inactive | inactive | inactive | inactive | inactive | inactive |  | inactive | inactive | inactive | inactive | inactive | inactive | inactive | inactive |  |  | 
